# Test results: PMC7862700, “An all-to-all approach to the identification of sequence-specific readers for epigenetic DNA modifications on cytosine”
# Tests used:
# Experiment in all cases: DAPPL (digital affinity profiling via proximity ligation, sequencing); 10 mM Tris-HCl pH 7.5, 50 mM NaCl, 1 mM DTT, 4% glycerol, room temperature, 30 min; GST-TFs on glutathione beads, 16-mer random dsDNA library, 0.1% formaldehyde crosslink after washing; high values mean tight binding
# FEV = target: T1, FEV (Homo sapiens, UniProt Q99581 1-238); conditions: protein: recombinant; tags: N-terminal GST; dsDNA, one strand shown
# T1 sequence: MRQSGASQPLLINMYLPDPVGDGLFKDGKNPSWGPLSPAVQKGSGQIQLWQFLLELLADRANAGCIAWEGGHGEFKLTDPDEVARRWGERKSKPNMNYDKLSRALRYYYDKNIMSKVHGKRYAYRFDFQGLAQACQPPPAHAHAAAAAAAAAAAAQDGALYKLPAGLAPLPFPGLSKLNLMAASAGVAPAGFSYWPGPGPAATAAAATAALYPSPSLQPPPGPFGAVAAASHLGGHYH
# Outline: (§1)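 The binding signal reported is, for every hexamer, its read frequency for a factor over its read frequency for the tag-only sample. Reads came from pools of yeast-expressed, GST-fused human transcription factors on glutathione beads, barcoded with DNA and mixed with that sample, which were incubated with 200 nmole of a random double-stranded 16-mer DNA library in Tris/NaCl/DTT/glycerol buffer at room temperature for 30 min. After washing, the pools were crosslinked with 0.1% formaldehyde, proximity-ligated with BsaI/T4 ligase for 1 h at 37 °C, PCR-amplified and sequenced on an Illumina NextSeq500.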
# ETV5 = ETV5 (Homo sapiens, UniProt P41161 1-510); conditions: protein: recombinant; tags: N-terminal GST; dsDNA, one strand shown
# Outline: as §1
# HSF1 = HSF1 (Homo sapiens, UniProt Q00613 1-529); conditions: protein: recombinant; tags: N-terminal GST; chain copies: 3; dsDNA, one strand shown
# Outline: as §1
# SPIC = target: T2, SPIC (Homo sapiens, UniProt Q8N5J4 1-248); conditions: protein: recombinant; tags: N-terminal GST; dsDNA, one strand shown
# T2 sequence: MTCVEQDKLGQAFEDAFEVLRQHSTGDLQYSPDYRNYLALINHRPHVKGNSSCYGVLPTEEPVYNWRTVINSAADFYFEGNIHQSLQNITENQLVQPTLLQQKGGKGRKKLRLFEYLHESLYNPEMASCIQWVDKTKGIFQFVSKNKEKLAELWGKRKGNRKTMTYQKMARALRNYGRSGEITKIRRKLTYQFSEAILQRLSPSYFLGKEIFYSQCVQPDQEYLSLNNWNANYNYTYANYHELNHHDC
# Outline: as §1
# ELF4 = ELF4 (Homo sapiens, UniProt Q99607 1-663); conditions: protein: recombinant; tags: N-terminal GST; dsDNA, one strand shown
# Outline: as §1
# ELK4 = target: T3, ELK4 (Homo sapiens, UniProt P28324-2 1-405); conditions: protein: recombinant; tags: N-terminal GST; dsDNA, one strand shown
# T3 sequence: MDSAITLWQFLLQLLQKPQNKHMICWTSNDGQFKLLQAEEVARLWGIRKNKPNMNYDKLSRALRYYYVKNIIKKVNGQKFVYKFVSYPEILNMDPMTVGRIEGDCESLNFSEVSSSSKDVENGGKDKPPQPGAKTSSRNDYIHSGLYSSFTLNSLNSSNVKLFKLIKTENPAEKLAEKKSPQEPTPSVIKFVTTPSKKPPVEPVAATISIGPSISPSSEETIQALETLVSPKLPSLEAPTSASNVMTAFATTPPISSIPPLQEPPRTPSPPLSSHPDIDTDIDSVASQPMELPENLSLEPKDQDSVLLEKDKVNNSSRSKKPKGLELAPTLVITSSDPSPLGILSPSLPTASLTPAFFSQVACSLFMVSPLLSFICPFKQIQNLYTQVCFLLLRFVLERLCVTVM
# Outline: as §1
# ETV2 = target: T4, ETV2 (Homo sapiens, UniProt O00321 1-342); conditions: protein: recombinant; tags: N-terminal GST; dsDNA, one strand shown
# T4 sequence: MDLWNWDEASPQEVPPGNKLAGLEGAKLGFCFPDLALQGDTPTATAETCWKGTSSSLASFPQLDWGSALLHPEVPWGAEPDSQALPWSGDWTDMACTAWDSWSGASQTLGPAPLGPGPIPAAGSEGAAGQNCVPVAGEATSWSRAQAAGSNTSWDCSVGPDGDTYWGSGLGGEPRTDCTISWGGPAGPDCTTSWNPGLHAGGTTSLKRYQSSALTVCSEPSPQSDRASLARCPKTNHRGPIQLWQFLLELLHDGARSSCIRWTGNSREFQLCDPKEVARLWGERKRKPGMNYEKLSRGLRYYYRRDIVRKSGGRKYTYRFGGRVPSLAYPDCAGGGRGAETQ
# Outline: as §1
# ELF3 = target: T5, ELF3 (Homo sapiens, UniProt P78545 1-371); conditions: protein: recombinant; tags: N-terminal GST; dsDNA, one strand shown
# T5 sequence: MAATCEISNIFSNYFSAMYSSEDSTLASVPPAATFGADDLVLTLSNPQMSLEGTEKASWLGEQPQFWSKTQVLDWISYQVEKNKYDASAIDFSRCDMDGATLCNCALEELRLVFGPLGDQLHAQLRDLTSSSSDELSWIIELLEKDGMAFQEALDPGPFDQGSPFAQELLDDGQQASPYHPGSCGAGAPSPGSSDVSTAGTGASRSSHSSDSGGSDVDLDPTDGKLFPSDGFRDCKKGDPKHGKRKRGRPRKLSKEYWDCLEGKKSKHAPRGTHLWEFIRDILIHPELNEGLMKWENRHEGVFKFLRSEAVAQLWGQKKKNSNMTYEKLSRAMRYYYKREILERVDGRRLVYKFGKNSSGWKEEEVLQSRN
# Outline: as §1
# ETV1 = ETV1 (Homo sapiens, UniProt P50549 1-477); conditions: protein: recombinant; tags: N-terminal GST; dsDNA, one strand shown
# Outline: as §1
# ERF = target: T6, ERF (Homo sapiens, UniProt P50548 1-548); conditions: protein: recombinant; tags: N-terminal GST; dsDNA, one strand shown
# T6 sequence: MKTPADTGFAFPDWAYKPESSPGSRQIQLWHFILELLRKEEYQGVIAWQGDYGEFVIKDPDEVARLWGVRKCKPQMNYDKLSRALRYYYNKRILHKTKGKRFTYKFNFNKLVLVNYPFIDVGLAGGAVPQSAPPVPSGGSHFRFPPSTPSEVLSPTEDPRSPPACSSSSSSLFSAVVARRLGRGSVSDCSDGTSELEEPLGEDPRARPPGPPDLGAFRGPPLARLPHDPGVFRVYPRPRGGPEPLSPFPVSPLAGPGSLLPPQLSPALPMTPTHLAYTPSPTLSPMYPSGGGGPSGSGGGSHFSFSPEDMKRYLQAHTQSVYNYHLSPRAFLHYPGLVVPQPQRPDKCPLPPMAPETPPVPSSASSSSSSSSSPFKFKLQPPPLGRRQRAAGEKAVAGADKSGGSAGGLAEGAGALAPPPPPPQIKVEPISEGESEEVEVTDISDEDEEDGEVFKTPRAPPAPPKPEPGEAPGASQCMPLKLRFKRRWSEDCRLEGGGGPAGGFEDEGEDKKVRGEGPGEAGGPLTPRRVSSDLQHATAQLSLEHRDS
# Outline: as §1
# ETV3L = target: T7, ETV3L (Homo sapiens, UniProt Q6ZN32 1-361); conditions: protein: recombinant; tags: N-terminal GST; dsDNA, one strand shown
# T7 sequence: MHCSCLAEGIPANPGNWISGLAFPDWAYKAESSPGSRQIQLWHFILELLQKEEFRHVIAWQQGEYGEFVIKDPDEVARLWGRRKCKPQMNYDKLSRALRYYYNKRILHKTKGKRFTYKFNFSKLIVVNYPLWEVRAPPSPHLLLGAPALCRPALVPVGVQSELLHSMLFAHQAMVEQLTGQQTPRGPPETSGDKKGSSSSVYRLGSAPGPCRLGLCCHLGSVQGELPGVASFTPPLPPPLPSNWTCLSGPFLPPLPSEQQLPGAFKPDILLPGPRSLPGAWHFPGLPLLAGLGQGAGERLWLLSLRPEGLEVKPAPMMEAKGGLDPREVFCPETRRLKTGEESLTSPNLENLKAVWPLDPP
# Outline: as §1
# ETS2 = target: T8, ETS2 (Homo sapiens, UniProt P15036 1-469); conditions: protein: recombinant; tags: N-terminal GST; dsDNA, one strand shown
# T8 sequence: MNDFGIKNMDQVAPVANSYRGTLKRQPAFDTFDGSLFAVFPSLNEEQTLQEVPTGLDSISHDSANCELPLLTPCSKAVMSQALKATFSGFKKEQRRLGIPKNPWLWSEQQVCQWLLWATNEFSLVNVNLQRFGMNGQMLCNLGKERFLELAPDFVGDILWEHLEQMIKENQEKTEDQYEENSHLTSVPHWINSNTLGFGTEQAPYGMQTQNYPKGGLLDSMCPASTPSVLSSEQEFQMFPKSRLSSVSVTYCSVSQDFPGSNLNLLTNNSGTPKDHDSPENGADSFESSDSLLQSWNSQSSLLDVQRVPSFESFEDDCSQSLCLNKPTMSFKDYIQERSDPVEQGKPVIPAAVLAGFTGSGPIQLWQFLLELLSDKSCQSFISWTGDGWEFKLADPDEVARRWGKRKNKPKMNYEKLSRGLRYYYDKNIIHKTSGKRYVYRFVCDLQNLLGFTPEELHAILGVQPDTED
# Outline: as §1
# SPDEF = target: T9, SPDEF (Homo sapiens, UniProt O95238 1-335); conditions: protein: recombinant; tags: N-terminal GST; dsDNA, one strand shown
# T9 sequence: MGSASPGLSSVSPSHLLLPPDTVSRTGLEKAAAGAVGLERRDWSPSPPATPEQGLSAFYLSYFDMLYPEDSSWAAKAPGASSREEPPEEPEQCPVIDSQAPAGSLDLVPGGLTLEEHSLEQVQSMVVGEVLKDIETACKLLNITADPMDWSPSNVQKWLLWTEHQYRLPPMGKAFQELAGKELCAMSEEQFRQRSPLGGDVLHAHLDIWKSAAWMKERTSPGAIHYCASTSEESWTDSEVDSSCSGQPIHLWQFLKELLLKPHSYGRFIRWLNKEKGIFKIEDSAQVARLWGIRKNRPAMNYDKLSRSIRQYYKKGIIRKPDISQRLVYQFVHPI
# Outline: as §1
# ETV7 = target: T10, ETV7 (Homo sapiens, UniProt Q9Y603 1-341); conditions: protein: recombinant; tags: N-terminal GST; dsDNA, one strand shown
# T10 sequence: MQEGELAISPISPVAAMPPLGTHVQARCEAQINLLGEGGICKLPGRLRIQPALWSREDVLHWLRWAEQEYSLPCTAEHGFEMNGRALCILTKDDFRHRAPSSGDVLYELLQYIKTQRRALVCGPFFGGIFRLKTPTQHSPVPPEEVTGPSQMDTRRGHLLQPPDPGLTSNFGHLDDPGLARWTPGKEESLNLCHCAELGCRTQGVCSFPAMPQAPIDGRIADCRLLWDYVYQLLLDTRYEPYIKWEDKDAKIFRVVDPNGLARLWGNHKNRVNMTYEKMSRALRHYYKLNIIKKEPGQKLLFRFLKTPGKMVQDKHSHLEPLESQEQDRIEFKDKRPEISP
# Outline: as §1
# ELF5 = target: T11, ELF5 (Homo sapiens, UniProt Q9UKW6-2 1-255); conditions: protein: recombinant; tags: N-terminal GST; dsDNA, one strand shown
# T11 sequence: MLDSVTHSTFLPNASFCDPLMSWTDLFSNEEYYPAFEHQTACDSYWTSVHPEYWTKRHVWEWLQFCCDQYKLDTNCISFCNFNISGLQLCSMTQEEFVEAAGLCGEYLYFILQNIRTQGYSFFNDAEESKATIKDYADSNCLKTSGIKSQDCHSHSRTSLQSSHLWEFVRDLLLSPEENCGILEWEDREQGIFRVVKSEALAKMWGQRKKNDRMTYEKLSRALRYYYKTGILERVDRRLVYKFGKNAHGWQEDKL
# Outline: as §1
# ETV3 = target: T12, ETV3 (Homo sapiens, UniProt P41162-2 1-143); conditions: protein: recombinant; tags: N-terminal GST; dsDNA, one strand shown
# T12 sequence: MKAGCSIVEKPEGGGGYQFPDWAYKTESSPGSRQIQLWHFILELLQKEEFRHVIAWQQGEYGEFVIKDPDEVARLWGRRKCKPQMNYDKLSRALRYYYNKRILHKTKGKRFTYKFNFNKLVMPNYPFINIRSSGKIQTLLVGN
# Outline: as §1
# ETV6 = ETV6 (Homo sapiens, UniProt P41212 1-452); conditions: protein: recombinant; tags: N-terminal GST; dsDNA, one strand shown
# Outline: as §1
# Sequence of ETV6 (P41212 whole entry): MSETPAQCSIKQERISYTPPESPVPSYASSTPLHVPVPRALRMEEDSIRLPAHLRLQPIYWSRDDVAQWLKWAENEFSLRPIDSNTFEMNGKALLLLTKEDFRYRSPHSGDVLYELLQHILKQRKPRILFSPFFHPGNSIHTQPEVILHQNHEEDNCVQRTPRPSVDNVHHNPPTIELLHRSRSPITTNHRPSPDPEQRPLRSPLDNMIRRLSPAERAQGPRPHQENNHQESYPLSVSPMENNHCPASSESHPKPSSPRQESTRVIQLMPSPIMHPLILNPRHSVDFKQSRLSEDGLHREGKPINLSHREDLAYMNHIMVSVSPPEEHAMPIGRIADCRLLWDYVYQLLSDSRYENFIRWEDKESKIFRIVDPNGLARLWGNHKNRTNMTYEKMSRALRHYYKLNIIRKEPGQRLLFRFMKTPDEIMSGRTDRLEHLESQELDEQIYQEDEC
# Sequence of ETV5 (P41161 whole entry): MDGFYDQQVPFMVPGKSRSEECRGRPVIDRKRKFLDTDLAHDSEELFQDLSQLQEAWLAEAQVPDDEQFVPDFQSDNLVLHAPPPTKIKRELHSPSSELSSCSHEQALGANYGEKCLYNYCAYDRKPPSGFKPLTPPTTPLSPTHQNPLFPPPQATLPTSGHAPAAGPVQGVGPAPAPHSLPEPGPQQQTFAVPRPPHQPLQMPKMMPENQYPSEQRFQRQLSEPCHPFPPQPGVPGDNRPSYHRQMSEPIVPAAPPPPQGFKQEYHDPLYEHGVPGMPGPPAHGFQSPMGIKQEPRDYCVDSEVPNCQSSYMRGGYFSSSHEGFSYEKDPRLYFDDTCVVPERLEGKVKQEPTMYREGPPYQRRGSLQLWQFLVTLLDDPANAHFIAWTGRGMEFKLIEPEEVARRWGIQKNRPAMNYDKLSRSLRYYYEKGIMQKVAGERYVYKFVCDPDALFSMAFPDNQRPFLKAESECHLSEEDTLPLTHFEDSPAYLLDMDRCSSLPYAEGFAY
# Sequence of ELF4 (Q99607 whole entry): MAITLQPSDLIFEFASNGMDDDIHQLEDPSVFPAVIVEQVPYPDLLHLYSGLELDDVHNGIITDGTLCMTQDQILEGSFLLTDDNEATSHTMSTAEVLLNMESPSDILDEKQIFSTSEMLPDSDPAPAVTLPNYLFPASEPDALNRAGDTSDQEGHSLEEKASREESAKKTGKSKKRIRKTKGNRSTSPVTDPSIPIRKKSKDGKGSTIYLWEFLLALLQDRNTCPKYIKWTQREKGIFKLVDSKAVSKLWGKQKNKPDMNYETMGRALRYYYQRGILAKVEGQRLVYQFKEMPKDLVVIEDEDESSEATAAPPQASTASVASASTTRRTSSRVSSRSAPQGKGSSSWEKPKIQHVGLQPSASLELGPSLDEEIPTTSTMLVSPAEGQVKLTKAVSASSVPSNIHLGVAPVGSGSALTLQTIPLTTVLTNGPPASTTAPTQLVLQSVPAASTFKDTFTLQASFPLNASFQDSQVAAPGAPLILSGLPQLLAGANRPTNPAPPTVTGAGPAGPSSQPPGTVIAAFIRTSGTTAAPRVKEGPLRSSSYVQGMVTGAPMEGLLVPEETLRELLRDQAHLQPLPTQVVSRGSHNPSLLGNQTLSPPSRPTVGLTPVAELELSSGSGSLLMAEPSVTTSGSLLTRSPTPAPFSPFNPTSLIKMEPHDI
# Sequence of ETV1 (P50549 whole entry): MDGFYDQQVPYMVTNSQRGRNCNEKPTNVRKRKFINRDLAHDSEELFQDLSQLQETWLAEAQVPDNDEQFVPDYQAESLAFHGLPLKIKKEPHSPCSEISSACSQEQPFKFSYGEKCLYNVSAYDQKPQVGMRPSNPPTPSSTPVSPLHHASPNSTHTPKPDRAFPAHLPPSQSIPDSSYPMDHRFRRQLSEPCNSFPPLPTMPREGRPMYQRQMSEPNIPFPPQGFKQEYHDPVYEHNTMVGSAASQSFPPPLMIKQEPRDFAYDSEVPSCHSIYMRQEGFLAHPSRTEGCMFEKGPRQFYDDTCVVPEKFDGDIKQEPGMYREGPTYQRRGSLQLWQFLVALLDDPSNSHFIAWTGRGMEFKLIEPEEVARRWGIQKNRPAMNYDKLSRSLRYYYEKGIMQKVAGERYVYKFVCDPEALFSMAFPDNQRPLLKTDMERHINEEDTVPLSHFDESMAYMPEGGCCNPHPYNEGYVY
# Sequence of HSF1 (Q00613 whole entry): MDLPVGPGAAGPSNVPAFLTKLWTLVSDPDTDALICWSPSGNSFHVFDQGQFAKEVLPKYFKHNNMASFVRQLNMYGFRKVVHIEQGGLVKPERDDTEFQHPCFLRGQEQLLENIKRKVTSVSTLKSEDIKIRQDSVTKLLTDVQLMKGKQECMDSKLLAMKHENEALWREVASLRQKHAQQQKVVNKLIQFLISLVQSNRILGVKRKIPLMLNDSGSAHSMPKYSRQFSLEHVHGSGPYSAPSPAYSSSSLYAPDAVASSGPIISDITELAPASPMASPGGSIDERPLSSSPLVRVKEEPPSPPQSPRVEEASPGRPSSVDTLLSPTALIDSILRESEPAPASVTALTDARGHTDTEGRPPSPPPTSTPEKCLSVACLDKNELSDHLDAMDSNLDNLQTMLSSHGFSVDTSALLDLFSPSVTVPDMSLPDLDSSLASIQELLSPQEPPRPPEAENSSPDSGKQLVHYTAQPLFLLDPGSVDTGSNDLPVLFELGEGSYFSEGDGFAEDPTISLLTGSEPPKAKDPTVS
sequence,measurement,setting,value
CACGAC,binding signal,FEV,"1.29 fold enrichment (6-mer frequency, TF over GST control)"
same,binding signal,ETV5,"1.28 fold enrichment (6-mer frequency, TF over GST control)"
same,binding signal,HSF1,"1.05 fold enrichment (6-mer frequency, TF over GST control)"
same,binding signal,SPIC,"1.26 fold enrichment (6-mer frequency, TF over GST control)"
same,binding signal,ELF4,"1.35 fold enrichment (6-mer frequency, TF over GST control)"
same,binding signal,ELK4,"1.53 fold enrichment (6-mer frequency, TF over GST control)"
same,binding signal,ETV2,"1.34 fold enrichment (6-mer frequency, TF over GST control)"
same,binding signal,ELF3,"1.32 fold enrichment (6-mer frequency, TF over GST control)"
same,binding signal,ETV1,"1.15 fold enrichment (6-mer frequency, TF over GST control)"
same,binding signal,ERF,"1.22 fold enrichment (6-mer frequency, TF over GST control)"
same,binding signal,ETV3L,"1.26 fold enrichment (6-mer frequency, TF over GST control)"
same,binding signal,ETS2,"1.24 fold enrichment (6-mer frequency, TF over GST control)"
same,binding signal,SPDEF,"1.19 fold enrichment (6-mer frequency, TF over GST control)"
same,binding signal,ETV7,"1.34 fold enrichment (6-mer frequency, TF over GST control)"
same,binding signal,ELF5,"1.24 fold enrichment (6-mer frequency, TF over GST control)"
same,binding signal,ETV3,"1.15 fold enrichment (6-mer frequency, TF over GST control)"
same,binding signal,ETV6,"1.24 fold enrichment (6-mer frequency, TF over GST control)"
